# A selection: hits, their analogues and other compounds. The true share with any hit is near 6.2%.
# ATXN2 expr inh – Primary qHTS for Inhibitors of ATXN expression | Potency, µM (titrated, usually from 57 µM), for the others: at the highest dose activity change, negative = inhibition, hits mostly inhibitors | HEK-293 ATXN2-luciferase reporter, luminescence, 24 h | hit rate 0.72% among 360,000 | AID 1745845, 2022; note: % is set by controls: 0 for no effect and ±100 for the full control effect; nearly all actives have a fitted effect of over 55% in size
#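 qHTS (up to 57 uM final) was run with 24 h compound exposure of reporter cells at 37 °C. Each well was multiplexed: SteadyGlo luminescence measured ATXN2-luciferase expression after a fluorogenic Gly-Phe-AFC viability readout (25 uM final).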
# HT1080NT lethal – qHTS for induction of synthetic lethality in tumor cells producing 2HG: qHTS for the HT-1080-NT fibrosarcoma cell line. Potency, µM (doses to about 46.1 µM), for inactives: top-dose activity, negative = less viability, most hits filed as cytotoxic. AID 686970, 2013. HT-1080-NT fibrosarcoma viability, CellTiter-Glo ATP luminescence, 48 h. hit rate 1.6% among 360,000;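 note: NT is the 2HG producing partner of a matched IDH1 knockdown line; 0% = DMSO-treated cells and -100% = media-only wells without cells; nearly all actives have a fitted effect of over 55% in size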
#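 Viability by CellTiter-Glo luminescence after 48 h compound exposure at 37C of HT-1080-NT cells (750/well, RPMI, 5% FBS). % activity scaled between DMSO wells and medium-only wells, then curve-fitted and categorized by curve class.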
# KB-3-1 cytotox – qHTS assay for MDR1-selective chemotherapeutics: Primary screen using the parental adenocarcinoma cell KB-3-1; KB-3-1 viability, CellTiter-Glo ATP luminescence, 72 h; Potency, µM (highest dose often 46.1 µM), actives largely listed as cytotoxic; hit rate 1.4% among 400,000; AID 1347075, 2019; note: % is set by controls: 0 for no effect and ±100 for the full control effect; nearly all actives have a fitted effect of over 60% in size
#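 Screening of KB-3-1 cells (DMEM, 10% FBS, phenol-red free) ran from lowest to highest compound concentration; after 72 h at 37 °C viability was read luminescently and curves fitted.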
# S2 tox – Viability Counterscreen for Primary qHTS for Inhibitors of ATXN expression; S2 cells (HEK-293 line with an ATXN2-luciferase reporter) viability, CellTiter-Fluor protease fluorescence, 24 h; Potency, µM (titrated, usually from 56.7 µM), actives largely listed as cytotoxic; hit rate 0.49% among 400,000; note: nearly all actives have a fitted effect of over 40% in size
# KB-V1 cytotox – qHTS assay for MDR1-selective chemotherapeutics: Primary screen using the drug-selected MDR subline cells KB-V1; hit rate 3.4% among 400,000; Potency, µM (highest dose often 46.1 µM), usual class: cytotoxic; KB-V1 MDR cells viability, CellTiter-Glo, 72 h; note: % is set by controls: 0 for no effect and ±100 for the full control effect; nearly all actives have a fitted effect of over 60% in size
#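 Readout: CellTiter-Glo luminescence, 10 min after addition. Cells: KB-V1 MDR subline, 72 h at 37 degrees C with compound. Analysis: corrected, normalized data fitted to concentration-effect curves.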
# HT1080 IDH1KD tx – qHTS for induction of synthetic lethality in tumor cells producing 2HG: qHTS for the HT-1080-IDH1KD cell line. HT-1080 IDH1 knockdown viability, ATP luminescence, 48 h. Potency, µM (highest dose often 46.1 µM), for the others: at the top dose activity, negative = toxicity, actives largely listed as cytotoxic. hit rate 2% among 360,000;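 note: 0% = DMSO wells and -100% = cell-free medium wells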
#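 After a 2 h attachment period, IDH1KD HT-1080 cells took pin-transferred compound for 48 h at 37 °C; ATP-based luminescence after 10 min room-temperature reagent incubation reported viability.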
# * hit, by the source's call; i = inactive; ? = inconclusive; . = no result shown; ! = not active in a repeat; [ ] = another dose, or the depositor's remark. Calls come from the whole dose curve; as a rule, active = well fitted curve in the direction sought with a large enough effect; inconclusive = small, poorly fitted or top-dose-only effect, or another doubt; inactive = no such curve, though single readings can be large; an effect the other way counts as inactive or inconclusive. Potency is the fitted concentration of half-maximal effect.
SMILES,ATXN2 expr inh,HT1080NT lethal,KB-3-1 cytotox,S2 tox,KB-V1 cytotox,HT1080 IDH1KD tx
Cc1cc(C)c(S(=O)(=O)/N=C2\C=C(Nc3ccc(C(=O)O)cc3)C(=O)c3ccccc32)c(C)c1,28.2µM*,8.2µM*,?,?,i,4.11µM*
COc1cc(NC(=O)c2ccnc(N)c2)cc(C(=O)Nc2cccc(C(F)(F)F)c2)c1,-10.5%,?,i,i,?,14.6%
Cc1cccc2c(N3CCCC3)nc(CNS(=O)(=O)c3ccccc3Cl)nc12,.,.,.,i,.,.
CCCCCCC#Cc1cncc(C(=O)NNC(=O)Nc2cc(Cl)cc(Cl)c2)c1,-27.2%,?,i,i,?,20.6µM*
c1cc2cc(-c3c(-c4ccc5c(c4)OCO5)noc3-c3ccsc3)ccc2[nH]1,14.4%,-26.3%,?,i,20.6µM*!,?
N=c1c2c(ncn1CCCO)Oc1cc(O)ccc1C2c1ccccc1 (centres undefined),1.9%,-0.6%,i,i,i,2.7%
O=C(N/N=C/c1ccc(F)cc1)c1cc(-c2ccccn2)nc2ccccc12,1.5%,-2.3%,i,i,i,-8.0%
CCOC(=O)N1CCN(C(=O)CCc2ccc(S(=O)(=O)NCCc3ccccc3)cc2)CC1,-6.5%,-7.5%,i,i,16.4µM*,-18.2%
CCOc1ccc(Nc2c(S(=O)(=O)c3ccccc3)cnc3ccc(CC)cc23)cc1,?,.,i,?,?,.
COc1ccc(OC)c2cc3ccccc3cc12,17.8µM*,-2.4%,i,.,i,?
Cc1coc2c1c(C)cc1oc(=O)cc(C)c12,6.4%,.,i,i,i,.
CCc1ccc2ncc(S(=O)(=O)c3ccc(C)c(C)c3)c(N3CCCC3)c2c1,-4.1%,?,18.4µM*,i,?,?
CC1C(=O)N(Cc2cn(CCC3OCCCO3)nn2)CCS(=O)(=O)N1Cc1ccc(-c2ccc(Cl)cc2)cc1 (centres undefined),17.8µM*,?,?,28.2µM*,?,?
COc1ccc(-n2nc(CCC(=O)N(C)O)cc2-c2ccc(Cl)cc2)cc1,?,.,.,i,.,.
CCOC(=O)CCc1c(C)nc2c(-c3ccccc3)c(C)[nH]n2c1=O,-20.0%,.,i,i,i,.
COc1ccccc1/C=C/c1onc(C)c1S(=O)(=O)N1CCC(C(=O)NC2CCCCCC2)CC1,5.3%,3.7%,i,i,i,17.4%
CCOC(=O)c1cc(-c2ccc(C)cc2)n(CC(=O)NC2CCCCCC2)c1C,1.7%,.,?,i,i,.
NCC12CC3CC(C1)CC(c1ccc(Cl)cc1)(C3)C2,.,23.1µM*,i,.,?,?
O=C1CCCC[C@@H](O)[C@H](O)C[C@H](c2ccccc2)O1,3.1%,7.9%,i,i,i,2.9%
CC(C)c1ccc2[nH]c(O)c(N=NC(=O)c3cccc(S(=O)(=O)N4CCCCC4)c3)c2c1,-35.2%,6.4%,?,?,2.31µM*,3.9%
CC(C)CN(Cc1cc(=O)oc2cc(-c3ccccc3)c(O)cc12)CC(C)C,-10.4%,25.9µM*,?,i,i,?
CCOc1ccc(-c2cc(C(=O)N3CCN(c4ccccn4)CC3)c3ccccc3n2)cc1,24.6%,?,4.11µM*!,i,?,?
O=C(CCCCCn1c(=S)[nH]c2cc3c(cc2c1=O)OCO3)N1CCN(C2CCCCC2)CC1,?,-3.9%,i,?,20.6µM*,-0.2%
O=[N+]([O-])c1cccc(C2NCC(c3ccccc3Cl)c3c2[nH]c2ccccc32)c1 (centres undefined),-14.8%,?,i,?,16.4µM*,25.9µM*
COc1ccc2[nH]cc(C(=O)CCl)c2c1,?,5.8µM*,11.6µM*,15.8µM*,?,7.31µM*
SMILES,ATXN2 expr inh,HT1080NT lethal,KB-3-1 cytotox,S2 tox,KB-V1 cytotox,HT1080 IDH1KD tx
CCOc1ccc(C2C(C(=O)OC)=C(C)NC3=C2C(=O)c2ccccc23)cc1OC (centres undefined),-19.2%,.,i,i,i,.
CS(=O)(=O)c1ccc2nc(NC(=O)Nc3ccc(Cl)c(Cl)c3)sc2c1,-19.0%,?,i,?,i,-4.0%
CN(C)c1ccc(/C=C/N2C=CCc3c2ccc2ccccc32)cc1,.,.,0.581µM*,.,?,.
CN(C)CCOC1c2ccccc2CCc2ccc3ccccc3c21 (centres undefined),-37.4%,20.6µM*,i,?,?,16.4µM*
O=C(NCc1ccccc1)C1=C[C@@H](c2csc3ccccc23)C[C@@H](OCc2ccc(CO)cc2)O1,?,-16.2%,20.6µM*,?,20.6µM*,-27.8%
Nc1nc(CCl)nc(Nc2cccc3ccccc23)n1,.,0.517µM*,?,?,?,?
CC(=O)Oc1c(S(=O)(=O)c2ccc(C)cc2)c(C)nn1C(C)(C)C,1.1%,-20.9%,?,i,?,-3.1%
CCOC(=O)c1cnn(CCOC(=O)c2ccccc2)c1NC(=O)c1ccccc1,1.8%,-1.2%,i,i,10.3µM*,-6.0%
O=C(CNC(=O)c1cccc(F)c1)N/N=C/c1cc(Br)ccc1OC(=O)/C=C/c1ccco1,28.2µM*,?,?,i,i,?
COc1ccc(N(CC(=O)NCc2ccc(F)cc2)S(=O)(=O)c2c(C)noc2C)cc1,-3.9%,-3.4%,i,i,i,5.3%
CCOc1ccc(NC(=O)CN2CCN(c3ccc(Cl)cc3)CC2)cc1,3.7%,.,i,i,i,.
Nc1ccccc1O,-2.5%,20.6µM*,i,i,i,18.4µM*
O=c1cc(CSc2nnc(Nc3ccccc3F)s2)nc2sccn12,?,?,?,?,16.4µM*,18.4µM*
COc1ccc(C(=O)Oc2c(C)occc2=O)cc1OC,-10.8%,-4.3%,i,i,?,-2.5%
Cc1ccc(C)c(N2CCN(C(=O)CCS(=O)(=O)c3cc4c(cc3Cl)NC(=O)CO4)CC2)c1,?,.,?,?,16.4µM*,.
